Measurements reported in PubChem BioAssay (EPA / NIEHS).
A structure can be active in one record and inactive in another. The source made the active and inactive calls. The calls were made as follows: active = hit-call score of the fitted dose curve at least 0.9, where 1 is the maximum; inactive = score below 0.9.

system: not listed separately; assay: ATG_M_06_CIS: Attagene CIS-FACTORIAL HepG2 Assay for M06 Transcription Factor (Internal Marker) (AID 2282950); conditions: HepG2 Attagene CIS-FACTORIAL M06 internal marker reporter; actives raise or lower the signal
Outline: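 Serves as a background control readout. Transfected HepG2 exposed to compounds for 24 h, then reporter transcripts quantified by fluorescent RT-PCR and capillary electrophoresis. Both directions fitted against DMSO baseline.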

Compound | outcome | AC50
CC(C#N)CCC#N (stereo not given) | inactive | –
Cc1ccc(N)cc1Cl | inactive | –
Oc1cccc2cccnc12 | inactive | –
BrCCBr | inactive | –
O=C(O)C(F)(F)C(F)(F)C(F)(F)C(F)(F)C(F)(F)C(F)(F)C(F)(F)C(F)(F)C(F)(F)C(F)(F)F | inactive | 76.2 µM (active)
CC(C)(C)c1cc(O)ccc1O | inactive | –
CC(C)c1cccc(C(C)C)c1O | inactive | –
O=[N+]([O-])c1ccc(O)c([N+](=O)[O-])c1 | inactive | –
COC(=O)c1sccc1S(=O)(=O)NC(=O)Nc1nc(C)nc(OC)n1 | inactive | –
CC1(C)CCC(Cc2ccc(Cl)cc2)C1(O)Cn1cncn1 (stereo not given) | inactive | –
ClCc1ccccn1 | inactive | –
CCCCP(CCCC)CCCC | inactive | –
O=C(Cl)c1ccc(Cl)cc1 | inactive | –
CC1CN1P(=O)(N1CC1C)N1CC1C (stereo not given) | inactive | –
O=P(O)(O)CN(CP(=O)(O)O)CP(=O)(O)O | inactive | –
ClCCBr | inactive | –
Oc1ccc(-c2ccccc2)cc1 | inactive | –
CCOP(=O)(CN(CCO)CCO)OCC | inactive | –
Nc1ccc(N=Nc2ccc(-c3ccc(N=Nc4c(S(=O)(=O)O)cc5cc(S(=O)(=O)O)c(N=Nc6ccccc6)c(O)c5c4N)cc3)cc2)c(N)c1 | inactive | –
Cc1ccccc1N | inactive | –
CC(=[OH+])/C=C(/C)[O-].CC(=[OH+])/C=C(/C)[O-].CC(=[OH+])/C=C(/C)[O-].[Fe] | inactive | –
Fc1ccc(C2(Cn3cncn3)OC2c2ccccc2Cl)cc1 (stereo not given) | inactive | –
O=[N+]([O-])c1c(Cl)c(Cl)cc(Cl)c1Cl | inactive | –
C=C(C)C(=O)[O][Sn]([CH2]CCC)([CH2]CCC)[CH2]CCC | inactive | –
Cc1cc(Cl)ccc1O[C@H](C)C(=O)O | inactive | –
CCC(C)c1cccc(C(C)CC)c1O (stereo not given) | inactive | –
C1CCC(NC2CCCCC2)CC1 | inactive | –
Cc1cc(=O)[nH]o1 | inactive | –
O=C/C=C/c1ccccc1 | inactive | –

target: Hypoxia-inducible factor 1-alpha (Homo sapiens) (UniProt Q16665); assay: ATG_HIF1a_CIS: Attagene CIS-FACTORIAL HepG2 Assay for human Hypoxia Inducible Factor 1 (HIF1A) (AID 2282951); conditions: HepG2 Attagene cis-factorial HIF1a reporter transcription; actives raise or lower the signal
Sequence (Q16665 whole entry, looked up): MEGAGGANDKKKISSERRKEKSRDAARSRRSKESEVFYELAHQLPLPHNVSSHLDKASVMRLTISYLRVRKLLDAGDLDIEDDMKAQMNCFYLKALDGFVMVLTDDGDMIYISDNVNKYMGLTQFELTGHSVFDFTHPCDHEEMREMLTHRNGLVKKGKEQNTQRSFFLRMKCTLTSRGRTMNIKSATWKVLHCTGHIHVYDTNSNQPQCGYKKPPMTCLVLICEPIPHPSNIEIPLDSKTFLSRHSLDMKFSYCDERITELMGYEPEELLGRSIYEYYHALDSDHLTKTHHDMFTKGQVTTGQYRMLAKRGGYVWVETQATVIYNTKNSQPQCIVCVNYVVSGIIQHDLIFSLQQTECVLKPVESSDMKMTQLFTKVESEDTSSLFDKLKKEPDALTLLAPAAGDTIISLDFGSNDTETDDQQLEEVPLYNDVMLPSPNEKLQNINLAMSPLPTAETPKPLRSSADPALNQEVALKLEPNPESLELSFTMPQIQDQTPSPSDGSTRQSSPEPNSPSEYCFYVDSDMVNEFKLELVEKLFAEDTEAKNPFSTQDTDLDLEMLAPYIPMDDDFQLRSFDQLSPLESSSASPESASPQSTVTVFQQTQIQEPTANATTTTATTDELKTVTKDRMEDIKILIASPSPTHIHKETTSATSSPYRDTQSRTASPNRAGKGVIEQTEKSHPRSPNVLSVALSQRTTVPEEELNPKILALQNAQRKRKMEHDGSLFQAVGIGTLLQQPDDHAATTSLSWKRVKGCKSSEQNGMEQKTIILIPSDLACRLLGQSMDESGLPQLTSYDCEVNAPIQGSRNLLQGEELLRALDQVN
Outline: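 In this multiplexed cell assay, HepG2 cells bearing transfected cis reporters are dosed for 24 h and reporter mRNA is read by RT-PCR plus capillary electrophoresis; signal increases and decreases are both scored against DMSO.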

Compound | outcome | AC50
CC(C#N)CCC#N (stereo not given) | inactive | –
CN(C)N=O | inactive | –
Cc1ccc(N)cc1Cl | inactive | –
BrCCBr | inactive | –
O=C(O)C(F)(F)C(F)(F)C(F)(F)C(F)(F)C(F)(F)C(F)(F)C(F)(F)C(F)(F)C(F)(F)C(F)(F)F | inactive | 23.2 µM (active)
CC(C)(OO)c1ccccc1 | inactive | –
COP(=S)(OC)Oc1ccc(Sc2ccc(OP(=S)(OC)OC)cc2)cc1 | – | 39.3 µM (active)
O=[N+]([O-])c1ccc(O)c([N+](=O)[O-])c1 | inactive | –
COC(=O)c1sccc1S(=O)(=O)NC(=O)Nc1nc(C)nc(OC)n1 | inactive | –
CC1(C)CCC(Cc2ccc(Cl)cc2)C1(O)Cn1cncn1 (stereo not given) | inactive | –
COC[C@H](C)N(C(=O)CCl)c1c(C)csc1C | inactive | –
CCOC(=O)Nc1cccc(OC(=O)Nc2ccccc2)c1 | inactive | –
ClCc1ccccn1 | inactive | –
CCCCP(CCCC)CCCC | inactive | –
O=C(Cl)c1ccc(Cl)cc1 | inactive | –
CC1CN1P(=O)(N1CC1C)N1CC1C (stereo not given) | inactive | –
O=P(O)(O)CN(CP(=O)(O)O)CP(=O)(O)O | inactive | –
ClCCBr | inactive | –

Compound | outcome | AC50
Oc1ccc(-c2ccccc2)cc1 | inactive | –
CCOP(=O)(CN(CCO)CCO)OCC | inactive | –
CC(C)c1ccc(CO)cc1 | inactive | –
ClC1(Cl)C2(Cl)C3(Cl)C4(Cl)C(Cl)(Cl)C5(Cl)C3(Cl)C1(Cl)C5(Cl)C24Cl (stereo not given) | inactive | –
Nc1ccc(N=Nc2ccc(-c3ccc(N=Nc4c(S(=O)(=O)O)cc5cc(S(=O)(=O)O)c(N=Nc6ccccc6)c(O)c5c4N)cc3)cc2)c(N)c1 | inactive | –
Cc1ccccc1N | inactive | –
CC(=[OH+])/C=C(/C)[O-].CC(=[OH+])/C=C(/C)[O-].CC(=[OH+])/C=C(/C)[O-].[Fe] | inactive | –
Fc1ccc(C2(Cn3cncn3)OC2c2ccccc2Cl)cc1 (stereo not given) | inactive | –
O=[N+]([O-])c1c(Cl)c(Cl)cc(Cl)c1Cl | inactive | –
C=C(C)C(=O)[O][Sn]([CH2]CCC)([CH2]CCC)[CH2]CCC | inactive | –
Cc1cc(Cl)ccc1O[C@H](C)C(=O)O | inactive | –
CCC(C)c1cccc(C(C)CC)c1O (stereo not given) | inactive | –
O=c1[nH]c(=O)[nH]c(=O)[nH]1 | inactive | –
C1CCC(NC2CCCCC2)CC1 | inactive | –
Cc1cc(=O)[nH]o1 | inactive | –
O=C/C=C/c1ccccc1 | inactive | –
COP(=S)(OC)Oc1c(Cl)cc(C)cc1Cl | inactive | –

target: Hepatocyte nuclear factor 6 (Homo sapiens) (UniProt Q9UBC0); assay: ATG_HNF6_CIS: Attagene CIS-FACTORIAL HepG2 Assay for human Hepatocyte Nuclear Factor 6 (HNF6) (AID 2282952); conditions: HepG2 Attagene cis-factorial HNF6 reporter transcription; actives raise or lower the signal
Sequence (Q9UBC0 whole entry, looked up, the tested form may be a part): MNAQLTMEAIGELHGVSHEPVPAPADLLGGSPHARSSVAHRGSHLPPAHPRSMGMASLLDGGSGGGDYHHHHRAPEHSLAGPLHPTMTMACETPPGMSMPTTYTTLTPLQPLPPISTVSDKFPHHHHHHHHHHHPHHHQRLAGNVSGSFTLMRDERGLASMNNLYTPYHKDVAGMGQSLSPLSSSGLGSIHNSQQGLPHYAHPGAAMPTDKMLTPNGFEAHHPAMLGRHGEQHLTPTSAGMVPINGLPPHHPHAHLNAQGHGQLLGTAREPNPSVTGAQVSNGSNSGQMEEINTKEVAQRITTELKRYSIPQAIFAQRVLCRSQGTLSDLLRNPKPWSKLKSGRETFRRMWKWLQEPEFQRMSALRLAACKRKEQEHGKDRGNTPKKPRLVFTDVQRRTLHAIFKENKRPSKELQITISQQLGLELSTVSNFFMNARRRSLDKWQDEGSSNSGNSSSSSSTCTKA
Outline: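 Twenty-four-hour chemical treatment of reporter-transfected HepG2 cells precedes RNA isolation, DNase-treated reverse transcription and PCR of reporter sequences. Labelled fragments are sized by capillary electrophoresis and fitted bidirectionally versus DMSO.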

Compound | outcome | AC50
CC(C#N)CCC#N (stereo not given) | inactive | –
CN(C)N=O | inactive | –
Cc1ccc(N)cc1Cl | inactive | –
Oc1cccc2cccnc12 | inactive | –
BrCCBr | inactive | –
O=C(O)C(F)(F)C(F)(F)C(F)(F)C(F)(F)C(F)(F)C(F)(F)C(F)(F)C(F)(F)C(F)(F)C(F)(F)F | inactive | –
CC(C)(OO)c1ccccc1 | inactive | –
CC(C)(C)c1cc(O)ccc1O | inactive | –
COP(=S)(OC)Oc1ccc(Sc2ccc(OP(=S)(OC)OC)cc2)cc1 | inactive | –
CC(C)c1cccc(C(C)C)c1O | inactive | –
O=[N+]([O-])c1ccc(O)c([N+](=O)[O-])c1 | inactive | –
COC(=O)c1sccc1S(=O)(=O)NC(=O)Nc1nc(C)nc(OC)n1 | inactive | –
CC1(C)CCC(Cc2ccc(Cl)cc2)C1(O)Cn1cncn1 (stereo not given) | inactive | –
COC[C@H](C)N(C(=O)CCl)c1c(C)csc1C | inactive | –
CCOC(=O)Nc1cccc(OC(=O)Nc2ccccc2)c1 | inactive | –
ClCc1ccccn1 | inactive | –
CCCCP(CCCC)CCCC | inactive | –
O=C(Cl)c1ccc(Cl)cc1 | inactive | –
CC1CN1P(=O)(N1CC1C)N1CC1C (stereo not given) | inactive | –
O=P(O)(O)CN(CP(=O)(O)O)CP(=O)(O)O | inactive | –

Compound | outcome | AC50
ClCCBr | inactive | –
Oc1ccc(-c2ccccc2)cc1 | inactive | –
CCOP(=O)(CN(CCO)CCO)OCC | inactive | –
CC(C)c1ccc(CO)cc1 | inactive | –
C[C@]12CCC(=O)C[C@@H]1CC[C@@H]1[C@@H]2CC[C@]2(C)[C@@H](O)CC[C@@H]12 | inactive | –
ClC1(Cl)C2(Cl)C3(Cl)C4(Cl)C(Cl)(Cl)C5(Cl)C3(Cl)C1(Cl)C5(Cl)C24Cl (stereo not given) | inactive | –
Nc1ccc(N=Nc2ccc(-c3ccc(N=Nc4c(S(=O)(=O)O)cc5cc(S(=O)(=O)O)c(N=Nc6ccccc6)c(O)c5c4N)cc3)cc2)c(N)c1 | inactive | –
Cc1ccccc1N | inactive | –
CC(=[OH+])/C=C(/C)[O-].CC(=[OH+])/C=C(/C)[O-].CC(=[OH+])/C=C(/C)[O-].[Fe] | inactive | –
Fc1ccc(C2(Cn3cncn3)OC2c2ccccc2Cl)cc1 (stereo not given) | inactive | –
O=[N+]([O-])c1c(Cl)c(Cl)cc(Cl)c1Cl | inactive | –
C=C(C)C(=O)[O][Sn]([CH2]CCC)([CH2]CCC)[CH2]CCC | – | 656 nM (active)
Cc1cc(Cl)ccc1O[C@H](C)C(=O)O | inactive | –
CCC(C)c1cccc(C(C)CC)c1O (stereo not given) | inactive | –
O=c1[nH]c(=O)[nH]c(=O)[nH]1 | inactive | –
C1CCC(NC2CCCCC2)CC1 | inactive | –
Cc1cc(=O)[nH]o1 | inactive | –
O=C/C=C/c1ccccc1 | inactive | –
COP(=S)(OC)Oc1c(Cl)cc(C)cc1Cl | inactive | –
